Assay results as given in paper PMC12136788.
Positions count from the first letter of the chain named. Over roughly 5,800 sequences, “enrichment r” has its median near 0.68; the highest 2% begin near 11. The full list was thinned out, with the highest values kept by preference.

T1: UNK ZnF1-6 (called full-length) (human, UniProt Q9C0B0 30-357)
T1 sequence: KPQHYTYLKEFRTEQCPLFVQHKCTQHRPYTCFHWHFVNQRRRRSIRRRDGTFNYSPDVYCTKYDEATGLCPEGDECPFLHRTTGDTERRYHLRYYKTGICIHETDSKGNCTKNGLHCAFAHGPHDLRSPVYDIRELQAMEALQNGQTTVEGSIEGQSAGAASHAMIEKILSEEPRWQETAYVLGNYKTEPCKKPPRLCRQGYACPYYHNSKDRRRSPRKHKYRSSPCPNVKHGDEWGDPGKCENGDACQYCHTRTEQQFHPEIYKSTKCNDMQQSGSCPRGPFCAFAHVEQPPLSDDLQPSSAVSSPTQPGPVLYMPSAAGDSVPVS

B1: chr3:23980279:23980388:+|3pUTR|ENSG00000174738|unk|FALSE|unique (ssRNA)
RNA: GGGAGUUCUACAGUCCGACGAUCUUUUUCUUUUCCAAUAUAAAGUUUGCUGAAUGUACAAGAAGAGUUUAUCACUUAGGAUAUAGAAUUUUUUUAGGGGUUGGGGGAGGGGAUCUGUUAGGAAACUGUUACCUAUAAACAAAGCAACAGAGGAUUGAGCAUCA
B2: chr1:6525536:6525637:-|3pUTR|ENSG00000162408|msi1|total|mutant (ssRNA)
RNA: GGGAGUUCUACAGUCCGACGAUCACAGUUUGUGUGCCAUUAAAACAGAGAUUCCUCAGAAAGUUCUUCAGGGACCUGGUUAUCCGAAUCAGGAUAAAAAUAAGGAAACUGGGGCCAUUACAAUGUACCGAGAAGGAAGGAAGACAACAGAGGAUUGAGCAUCA
B3: chr1:85021069:85021276:-|CDS|ENSG00000055732|control|control|control (ssRNA)
RNA: GGGAGUUCUACAGUCCGACGAUCGAUAUGUUUGCCACGUUUGCAAAAAUGCAGCAAAAAAGUUACUUAGUCUGGCUGUUUAGUAGAAUUUACCUCUACUCAUUCAUCAGCCUCUUUAUAUAUAUGAUUUUAAGUCUUUUCAUUCAACAGAGGAUUGAGCAUCA
B4: chr1:42176760:42176861:-|3pUTR|ENSG00000198815|msi1|FALSE|bound_elsewhere (ssRNA)
RNA: GGGAGUUCUACAGUCCGACGAUCGUCGCUCAGAUGUCCUUUGAAGUGGGAGGGAAUCAAUCCGGGGAUAAUUUCAAAUGGAAUAGAGUAUUUUGAUAUUGUUCAUUCAGAGGGUGAUGUGUACAUAUCUAUAUUGUAUAUAUGCAACAGAGGAUUGAGCAUCA
B5: chr8:108778973:108784180:-|three_prime_utr|ENSG00000164841|control|control|control (ssRNA)
RNA: GGGAGUUCUACAGUCCGACGAUCAAGUUUAUUUCACAAACCAACAGCCAGUAAGUGUUUUUGUUCUCUAUGUGUCUUCUAUUUAGAAGAAAAGCCAUGUAAGAUGUAUAAGAAACCACAACCAGCCACACCUAUCCUUCUGAACAACAGAGGAUUGAGCAUCA
B6: ENSG00000072803:stop:overlap|stop_codon|ENSG00000072803|stop_codon|NA|stop_codon (ssRNA)
RNA: GGGAGUUCUACAGUCCGACGAUCCUGGAUACAGUAAACGGAAAGAAUCUUGGAAGAUGCUUGACUGCUGUCUUUUCUCAGACUAGUCUGAAAGGGAAAACCCCCAUUCAUUCUGGAUUGGUGGAUCUGAAGUACAAAAUAUUUCAACAGAGGAUUGAGCAUCA
B7: chrX:47571900:47572933:-|three_prime_utr|ENSG00000008056|control|control|control (ssRNA)
RNA: GGGAGUUCUACAGUCCGACGAUCAAACCUGACUCCUCCUGGCCCUAAAUCCGGUUCUCACAUGUGGAAUCCCCAAGUCCUUUUAGAACCCCACUCGUGGUCACUUCAGGAUCUACUUCUGUUUUAGAACCUCCACAUUCCUGACAACAGAGGAUUGAGCAUCA
B8: chr7:20412070:20412171:+|3pUTR|ENSG00000105855|msi1|total|mutant (ssRNA)
RNA: GGGAGUUCUACAGUCCGACGAUCCUUUUUUUUUAUAAUAAACUUCCAAGAUUUGCUGUCUUCCAGCACUUGAGUUAAAGUACCCGAUACUGCAUUUUGAUGAAGACUAACCCCAUCUCAUAUUCUACCCUAAAGAGAACUGAACAACAGAGGAUUGAGCAUCA
B9: chr19:18196783:18197469:-|three_prime_utr|ENSG00000105649|control|control|control (ssRNA)
RNA: GGGAGUUCUACAGUCCGACGAUCACUACCCGGGCCUGACCCGGCCCCUACCAGCCACGGGCACAAGACCCCUGCUCCUGACUUAGCCCGUCACCCUUAUUUAUUAUUGUAGCUAUUUAUUUAUUUAUUGAAGAUGUCCCCCAGCAACAGAGGAUUGAGCAUCA
B10: chr4:87473334:87473774:-|three_prime_utr|ENSG00000152583|control|control|control (ssRNA)
RNA: GGGAGUUCUACAGUCCGACGAUCCUUUCCAGCAUCCUCCUCUGUUCUAACCACUUCAGAAAUAUAUGCAGCUGUGAUACUUGUAGAUUUAUAUUUAGCAAAAUGUUAGCAUGUAUGACAAGACAAUGAGAGUAAUUGCUUGACCAACAGAGGAUUGAGCAUCA
B11: chr8:37861146:37861251:-|3pUTR|ENSG00000156675|unk|FALSE|unique (ssRNA)
RNA: GGGAGUUCUACAGUCCGACGAUCCUGUGCAGAGCAAGAAGAUGAUACUUAUUUUUGAAUUUGUAUUUUUAAAACUAGAUUUAUAGACUUUUUUUUUUUUUAACUAGGGCACUUGCUUCCUUCUUAGCUAAAAGCACCAGCUGACAACAGAGGAUUGAGCAUCA
B12: chr5:180576808:180576909:+|3pUTR|ENSG00000113300|unk|total|mutant (ssRNA)
RNA: GGGAGUUCUACAGUCCGACGAUCUAUUUUCCGUGUCCUAAAUAAUUUUCAAUAAUCUAUAAUCCCUAAAAUGCAAUAAAAACCCGUAUGUUUUCACGGUGUAUAUUUUUUUUCAAAAAUUCUGUAACAAAUAUAUUUAAUGUGCAACAGAGGAUUGAGCAUCA
B13: chr5:180576808:180576909:+|3pUTR|ENSG00000113300|unk|FALSE|unique (ssRNA)
RNA: B12 RNA with C83U, C84A
B14: chr19:39539560:39539696:-|CDS|ENSG00000176396|unk|FALSE|unique (ssRNA)
RNA: GGGAGUUCUACAGUCCGACGAUCCGGGAACGGAGGCCUGGCUGCGUUGCCCUAUCUCCGUCUCCGCCACCCACUUAGCGUUUUAGGCAUCAAUUACCAGCAGUUUCUCCGCCACUAUCUGGAAAAUUACCCGAUUGCUCCCGGCAACAGAGGAUUGAGCAUCA
B15: chr15:93024873:93024975:+|3pUTR|ENSG00000173575|unk|total|mutant (ssRNA)
RNA: GGGAGUUCUACAGUCCGACGAUCGGUCCAGCUCUGAUUCGGGUCACCACUCCUGCACUUUGGCACCCCAUCCCAUUCCAGCCCCGUUCUGGCCUCCCACUUUGACGGGCACUUGGAGGAGGAGCUGACUGUGUGUGUACCAGCCAACAGAGGAUUGAGCAUCA
B16: ENSG00000181035:stop:overlap|stop_codon|ENSG00000181035|stop_codon|NA|stop_codon (ssRNA)
RNA: GGGAGUUCUACAGUCCGACGAUCUGGGCAUCAGCUUCACCACCUUCGACCUCAUGCAGAUCCUGCUGCGGCACCUGCAGAGCUAGGGGACCCUGAGCUGCUCUCAGGACGGUGGACCGGUGACCCCUUUGUAUUCUGGGCCCACAACAGAGGAUUGAGCAUCA
B17: chr1:161190761:161190881:-|3pUTR|ENSG00000158859|msi1|total|mutant (ssRNA)
RNA: GGGAGUUCUACAGUCCGACGAUCUGCGGGUCACAGGAGGGAGGGGGAAGGCAGGGAGGGCCUGGGCCCCAGUUGUAUUUAUUCCGUAUUUAUUCACUUUUAUUCCGCACCAGGGAAGGGGACAAGGACCCGGGUCCUGGGGAACAACAGAGGAUUGAGCAUCA
B18: chr1:161190761:161190881:-|3pUTR|ENSG00000158859|msi1|FALSE|unique (ssRNA)
RNA: B17 RNA with C83U, C84A, C104U, C105A, C129U, C130A
B19: chr7:80742902:80743013:-|3pUTR|ENSG00000075223|msi1_unk|total|mutant (ssRNA)
RNA: GGGAGUUCUACAGUCCGACGAUCUCAGAGUCACAGUUCCCUUUAUUUCACAUAAGCCCAAACUGACCGACAGUAACGGUGUUCCGUUUUAUACUAUAUUUGUGCUAUUUAAUUCUUUCUAUUUUCACAAUUAUUAAAUUGUGUCAACAGAGGAUUGAGCAUCA

The binders below were run against T1, UNK ZnF1-6 (called full-length) (assay: nsRBNS (natural sequence RNA bind-n-seq); RBNS binding buffer (assumed for nsRBNS): 25 mM Tris pH 7.5, 150 mM KCl, 3 mM MgCl2, 0.01% Triton X-100, 500 ug/ml BSA, 20 U/ml SUPERase-In, 4 C; UNK is unkempt and MSI1 is Musashi-1; names of the RNAs are library labels; protein concentration not given here; high values mean tight binding).

| Binder | binding signal |
| --- | --- |
| B1 | 3.03 enrichment R |
| B2 | 0.553 enrichment R |
| B3 | 1.95 enrichment R |
| B4 | 1.26 enrichment R |
| B5 | 0.507 enrichment R |
| B6 | 1.04 enrichment R |
| B7 | 0.975 enrichment R |
| B8 | 0.911 enrichment R |
| B9 | 66 enrichment R |
| B10 | 2.1 enrichment R |
| B11 | 53.1 enrichment R |
| B12 | 10.6 enrichment R |
| B13 | 20.9 enrichment R |
| B14 | 1.3 enrichment R |
| B15 | 4.11 enrichment R |
| B16 | 1.2 enrichment R |
| B17 | 2.05 enrichment R |
| B18 | 32.9 enrichment R |
| B19 | 1.71 enrichment R |
